# Screens from PubChem BioAssay.
# Most compounds without a hit are left out; they make up all but 28% or so of the library.
# Plk1 PBD FP: inhibitors of human Plk1 polo box domain binding; inhibition, %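 (tested at about 20 µM)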; AID 693; P53350; hit rate 0.13% among 97,000; Plk1 PBD phosphopeptide binding, fluorescence polarization; in the data active = inhibition above about 34%, passing the limit was not always enough
# CYP2C9 inhib: blocks human cytochrome P450 2C9; inhibition, % at 5 µM; CYP2C9 Supersomes, luciferin-H conversion, luminescence; P11712; hit rate 20% among 96,000;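 active = blocking of liver enzyme CYP2C9 beyond about 50% at 5 µM, limit read from the data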
# PLK1 kinase inh: blocks human PLK1 kinase activity; recombinant PLK1 kinase, TR-FRET peptide phosphorylation; inhibition, % at 10 µM; P53350; hit rate 0.53% among 97,000; AID 619;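 active = inhibition of 50% or more in the single-concentration screen; inactive = inhibition below 50%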;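 also: 0% = DMSO max control and 100% = H-89 dihydrochloride min control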
# CYP2C19 activ: increases human CYP2C19 enzyme activity; P33261; recombinant CYP2C19, luciferin-H EGE luminescence; stronger effect = higher value; 0 = fully inhibited enzyme, 1 = untreated enzyme; activation factor at 5 µM; 96,000 tested, under 10 active; AID 1025;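 active = activation factor of at least 2 at 5 µM in the primary screen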;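 also: 0 = wells with 2.5 mM tranylcypromine and 1 = vehicle-only wells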
# Target sequence (P33261 whole entry, looked up): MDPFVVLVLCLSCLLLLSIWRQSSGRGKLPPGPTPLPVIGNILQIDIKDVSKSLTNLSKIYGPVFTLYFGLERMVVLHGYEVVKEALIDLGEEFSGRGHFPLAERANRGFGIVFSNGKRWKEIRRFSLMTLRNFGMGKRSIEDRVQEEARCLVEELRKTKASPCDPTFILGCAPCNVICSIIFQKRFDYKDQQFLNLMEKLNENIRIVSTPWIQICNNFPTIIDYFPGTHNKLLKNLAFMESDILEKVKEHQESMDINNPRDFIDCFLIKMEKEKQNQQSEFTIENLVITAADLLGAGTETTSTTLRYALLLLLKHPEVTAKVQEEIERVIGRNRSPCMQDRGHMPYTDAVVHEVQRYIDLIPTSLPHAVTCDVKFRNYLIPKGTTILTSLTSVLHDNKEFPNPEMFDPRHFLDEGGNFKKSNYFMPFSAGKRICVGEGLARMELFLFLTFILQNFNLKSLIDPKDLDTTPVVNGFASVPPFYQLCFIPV
# CYP2C9 act: CYP2C9 (human) activation; activation factor at 5 µM; P11712; recombinant CYP2C9, luciferin-H conversion, luminescence; stronger effect = higher value; factor 1 = untreated enzyme, 0 = blocked; AID 1024; hit rate 1.4% among 96,000;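 active = activation factor of 2 or more for CYP2C9 at a 5 µM dose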;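 also: 0 = sulfaphenazole-blocked wells and 1 = vehicle-only wells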
# CYP2C19 inhib: inhibitors of human CYP2C19; P33261; CYP2C19 Supersomes, luciferin-H EGE luminescence, 30 min; inhibition, % at 5 µM; hit rate 21% among 96,000;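 active = CYP2C19 inhibition above a set limit at 5 µM in the primary screen, cut at about 50% in these data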;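 also: plate controls were negative control wells for no effect and 2.5 mM tranylcypromine positive control for full effect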
# The depositor's hits bear a star; / = no result given.
SMILES,Plk1 PBD FP,CYP2C9 inhib,PLK1 kinase inh,CYP2C19 activ,CYP2C9 act,CYP2C19 inhib
O=C(COc1ccc(Br)cc1)Nc1ccncc1,3.8,97.0*,-3.7,0,0,100.2*
CCN1CCCC1CNC(=O)Cn1cccc1C(=O)c1ccccc1 (stereo not given),-9.0,-6.7,-2.6,1.1,1.1,-9.1
CCOC(=O)c1c(C)[nH]c(C)c1C(=O)CSc1nnnn1-c1ccccc1,4.4,88.1*,-4.9,0,0.1,99.0*
CC(=O)c1ccc(OCC(O)Cn2nnc3ccccc32)cc1 (stereo not given),-24.0,71.7*,-6.8,0.2,0.3,76.0*
CCCC(C(=O)NC1CCCC1)N(CCCN1CCOCC1)C(=O)c1snc(C(N)=O)c1N (stereo not given),25.4,1.7,-1.4,0.9,1,7.0
Cc1ccc(S(=O)(=O)N2CCN(C(=O)CN3CCOCC3)C2c2ccccc2)cc1 (stereo not given),9.8,6.2,-15.4,0.9,0.9,11.9
COC(=O)c1ccc2c(=O)n(CCCCCC(=O)N3CCN(c4ccccc4)CC3)c(=O)[nH]c2c1,-15.8,56.2*,-8.1,0.5,0.4,52.9*
Cc1cccc(C)c1NC(=O)CSc1nnc([C@H](C)NC(=O)OC(C)(C)C)o1,-12.7,27.4,1.7,0.8,0.7,18.1
Cc1ccc(C(=O)O/N=C/c2c(Cl)n(C)c3ccccc23)cc1,-1.4,-25.0,-3.9,0.7,1.3,29.6
COC(=O)c1ccc(N(C(=O)c2ccco2)C(C(=O)NC2CCCC2)c2ccco2)cc1 (stereo not given),-10.9,/,-4.5,/,/,/
Cc1cnc(NC(=O)C2COc3ccccc3O2)s1 (stereo not given),-8.7,17.6,-15.1,0.3,0.8,67.1*
Cc1cc(SCC(=O)c2cccs2)nc2c(C)cccc12,18.3,-16.6,-12.7,0.8,1.2,16.6
COCCN(C(=O)CN1CCCc2ccccc21)c1c(N)n(Cc2ccccc2)c(=O)[nH]c1=O,-3.1,-1.8,-9.1,1,1,-1.8
CC(OC(=O)C1CCN(S(=O)(=O)c2ccc(Cl)cc2)CC1)C(=O)N1CCc2ccccc21 (stereo not given),7.8,-84.8,-8.6,0.3,1.8,65.7*
COc1cccc(OCC(=O)N(Cc2nc(-c3ccc(Cl)cc3)no2)C(C)C)c1,24.1,86.8*,0.0,0.1,0.1,88.4*
CCC(C)(C)NC(=O)Cc1ccc(OC)c(OC)c1,-24.5,9.7,-11.0,0.7,0.9,27.2
c1ccc(CCn2nnnc2C(c2cccs2)N2CCN(Cc3ccc4c(c3)OCO4)CC2)cc1 (stereo not given),/,52.2*,/,0.4,0.5,55.8*
COc1ccc2[nH]c3nc(SCC(=O)Nc4ccc5c(c4)OCO5)nnc3c2c1,14.0,70.4*,-3.8,0.8,0.3,22.7
CCC(=O)NC(Nc1cccc(C)n1)(C(F)(F)F)C(F)(F)F,-3.0,1.6,-8.7,1,1,-2.2
CCOC(=O)c1ccc2c(c1)nc(SCc1cn3ccsc3n1)n2CC,-20.4,52.4*,-10.9,0.7,0.5,27.9
COc1cccc2c1OC1(C)CC2NC(=O)N1c1cccc(C(=O)Nc2ccc3c(c2)OCCO3)c1 (stereo not given),-15.4,72.4*,-19.5,0.7,0.3,29.1
O=C(CCNS(=O)(=O)c1cccc2nonc12)NC1CCCc2ccccc21 (stereo not given),/,-138.5,/,0.7,2.4*,28.0
Cc1ccc(C2CC(c3ccccc3Cl)n3nc(N)nc3N2)cc1 (stereo not given),5.4,5.7,2.5,0.8,0.9,24.3
CN(C)c1ccc(NC(=O)CSc2nc3c(c(=O)[nH]2)CCCC3)cc1,/,46.2,/,0.9,0.5,11.2
CCn1nnc(-c2ccccc2NS(=O)(=O)c2ccc(S(=O)(=O)N(C)C3CCCCC3)cc2)n1,-23.6,84.3*,-8.1,0.8,0.2,17.1
SMILES,Plk1 PBD FP,CYP2C9 inhib,PLK1 kinase inh,CYP2C19 activ,CYP2C9 act,CYP2C19 inhib
c1cncc(C2Nc3ccccc3-c3nc4ccccc4n32)c1 (stereo not given),12.5,57.1*,-39.5,0.6,0.4,37.2
Cc1nc(SC2C=CS(=O)(=O)C2)n[nH]1 (stereo not given),12.4,1.2,-1.4,1,1,0.6
Cc1ccc(C(=O)c2cc([N+](=O)[O-])ccc2N2CCN(C)CC2)cc1,-29.7,16.7,0.0,0.9,0.8,11.7
O/N=C1\CCCc2nnc3c(c21)CCCC3,/,-193.3,/,1,2.9*,1.2
Cc1cc2oc(=O)cc(CSc3nc(N)cc(N)n3)c2cc1C,-3.7,-44.3,-6.9,0.9,1.4,7.1
CCSc1nnc(NC(=O)CSc2nccn2-c2cccc(C)c2C)s1,-13.7,69.9*,-15.0,0.7,0.3,34.7
CCOC(=O)c1c(-c2cccs2)csc1NC(=O)c1ccncc1,2.5,30.3,-8.7,0.6,0.7,36.5
O=C(Nc1ccccc1N1CCN(c2ccccc2)CC1)C1CCCCC1,/,25.7,/,1,0.7,-0.6
Cc1cccc(OCc2nc(C#N)c(NCc3ccc4c(c3)OCO4)o2)c1,11.3,97.4*,-2.4,0,0,98.7*
O=C(N1CCOCC1)N1CCC(NC(=O)C23CC4CC(CC(C4)C2)C3)CC1,6.1,/,-2.4,/,/,/
CCn1c(CNc2ccc(Cl)cc2)nnc1SCc1ccc(Cl)cc1,12.6,/,-9.7,/,/,/
CN(C)S(=O)(=O)N(CC(=O)NCc1ccccc1)c1ccccc1,-22.2,17.9,-5.7,0.3,0.8,67.0*
CC(C)OC(=O)CN1CCN(C2c3ccccc3-c3ccccc32)CC1,-13.2,25.4,-10.2,0.7,0.7,30.9
Cc1cccc(Oc2ncnc3onc(C)c23)c1,-1.7,-8.5,-2.2,0.8,1.1,22.6
CCOc1ccccc1NC(=O)C1CCN(S(=O)(=O)c2cccc3cccnc23)CC1,-14.4,-57.9,-15.7,0.1,1.6,92.6*
CC(C)CCC(CCN1CCOCC1)c1ccc2c(c1)OCO2 (stereo not given),/,50.9*,/,0,0.5,95.2*
CCOC(=O)c1ccc(NC(=O)CSc2n[nH]c(-c3ccncc3)n2)cc1,-15.1,96.4*,-2.8,0.5,0,47.9
CCOc1ccc(-n2c(SCC(=O)NC(C)CC)nc3n[nH]c(C)c3c2=N)cc1 (stereo not given),15.2,7.1,2.5,0.8,0.9,23.2
Cc1ccccc1C(=O)NC(=S)Nc1ccc(Oc2ccc(Cl)cc2)cc1,2.3,34.5,-12.8,0.8,0.7,15.3
O=C(CSc1nnc2sc3ccccc3n12)NCc1ccco1,2.3,-186.2,-1.9,0.8,2.9*,22.2
CCC(=O)N1CCc2cc(S(=O)(=O)CCC(=O)Nc3ccc(F)c(F)c3)ccc21,1.5,52.3*,-6.5,0.7,0.5,27.8
CCCCCC(=O)N1CCN(CCN=CC2=C(O)CC(c3cccs3)CC2=O)CC1 (stereo not given),-8.2,16.8,-8.3,0.7,0.8,26.3
Cc1nc2nc[nH]n2c(=O)c1NC(=O)c1c(-c2ccccc2Cl)noc1C,/,39.4,/,1,0.6,4.9
CCN(C(=O)CCN1C(=O)c2ccccc2C1=O)C1CCCCC1,16.2,-44.8,-12.3,0.2,1.4,77.5*
CCOC(=O)C(NC(=O)c1ccc(Cl)cc1Cl)(Nc1ccc(C)cc1)C(F)(F)F (stereo not given),-7.5,14.7,-4.2,0.1,0.9,91.0*
CCOc1ccc(OCC)c(NC(=O)C2CCN(S(=O)(=O)c3cnc[nH]3)CC2)c1,5.0,83.9*,-13.4,0.6,0.2,37.2
